Test systems include NCI-H23 lung; NCI-H226 lung; NCI-H322M lung; HOP-62 NSCLC; NCI-H460 lung; HOP-92 NSCLC; NCI-H522 lung; A549/ATCC NSCLC; 786-0 renal; COLO 205 colon; DU-145 prostate; K-562 leukemia; MALME-3M melanoma; MDA-MB-231 breast; RXF 393 renal; SF-268 CNS; SF-295 CNS; SF-539 CNS; UACC-257 melanoma; M14 melanoma.
Assay in all cases: NCI-60 one-dose screen, 48 h (100 = growth as untreated, 0 = no growth, -100 = all killed)
What all share (settings): 10 µM unless noted

From PubChem BioAssay (NCI) come the findings set out here.

The structures appear in SMILES notation. The panel holds about 83,000 compounds, 20% with a hit somewhere; the sample as a whole holds those more often.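 Each cell line was grown in a 96-well plate and treated with one concentration of compound for 48 hours. Values below 10 were considered active.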 Values without a mark were called inactive. The source made the active and inactive calls.

Take `Clc1nn2c(Cn3cnc4c(NCc5ccccc5)ncnc43)nnc2c2ccccc12`: the growth was 53.6% with NCI-H23 lung; 42.5% in the test with NCI-H226 lung; 21% with NCI-H322M lung; 37.9% in the test with HOP-62 NSCLC; 34% in the test on NCI-H460 lung; 5.22% (active) in the test with HOP-92 NSCLC. The growth in the test with NCI-H522 lung was 43.7%; in the test with A549/ATCC NSCLC, 40%; in the test with 786-0 renal it was 40%; with COLO 205 colon, 35.1%; in the test on DU-145 prostate, 36.7%; in the test on K-562 leukemia it was 42.7%. In addition, the growth was 27.8% in the test on MALME-3M melanoma; 26.6% with MDA-MB-231 breast; 39% in the test on RXF 393 renal; 41.9% in the test with SF-268 CNS; 63.2% with SF-295 CNS; 50.7% with SF-539 CNS. In addition, the growth is 39.1% in the test on UACC-257 melanoma and 19.7% in the test with M14 melanoma.
On to `O=C(CSc1nnc2sc(Nc3cccc(Cl)c3)nn12)c1ccc(F)cc1`, for which the growth in the test on NCI-H23 lung is 80.3%; in the test with NCI-H226 lung it was 95.9%; with NCI-H322M lung it was 91.5%; with HOP-62 NSCLC it was 97.7%; with NCI-H460 lung, 95.8%; with HOP-92 NSCLC, 74.5%. For the same molecule, the growth in the test on NCI-H522 lung was 75.6%; with A549/ATCC NSCLC it was 87.1%; in the test with 786-0 renal it was 91.4%; in the test with COLO 205 colon it was 92.6%; with DU-145 prostate it was 104%; in the test with K-562 leukemia, 90.6%. In addition, the growth with MALME-3M melanoma was 116%; in the test with MDA-MB-231 breast, 79.7%; in the test with RXF 393 renal it was 102%; in the test with SF-268 CNS, 101%; in the test with SF-295 CNS, 97.2%; in the test with SF-539 CNS it was 102%. The growth is 102% in the test on UACC-257 melanoma and 96% in the test on M14 melanoma.
As to `NC(=S)N/N=C/c1cn(-c2ccccc2)nc1-c1cc2ccccc2oc1=O`, the growth was 78.2% in the test with NCI-H23 lung; 81.3% in the test on NCI-H226 lung; 89.2% with NCI-H322M lung; 72.3% in the test on HOP-62 NSCLC; 21% with NCI-H460 lung; 79.7% in the test with HOP-92 NSCLC. Moreover, the growth with NCI-H522 lung is 36.5%; with A549/ATCC NSCLC it was 46.4%; with 786-0 renal, 62.4%; in the test on COLO 205 colon, 46.4%; with DU-145 prostate it was 85.3%; in the test with K-562 leukemia it was 17.1%. Moreover, the growth in the test with MALME-3M melanoma was 48.8%; in the test with MDA-MB-231 breast, 34.3%; in the test on RXF 393 renal, 78%; in the test on SF-268 CNS, 66.1%; in the test with SF-295 CNS, 48.1%; in the test on SF-539 CNS, 57.2%. Moreover, the growth in the test with UACC-257 melanoma was 71.5%; in the test with M14 melanoma, 22.1%.
In the case of `CCCCSCC(=O)c1ccccc1`, the growth in the test on NCI-H23 lung was 86.2%; in the test with NCI-H226 lung it was 99.6%; in the test with NCI-H322M lung it was 89.7%; in the test with HOP-62 NSCLC, 80.9%; in the test on NCI-H460 lung it was 109%; in the test on HOP-92 NSCLC, 94.5%. The growth in the test on NCI-H522 lung is 58.2%; in the test on A549/ATCC NSCLC it was 78.1%; with 786-0 renal, 99.8%; in the test with COLO 205 colon it was 100%; with DU-145 prostate, 103%; in the test with K-562 leukemia, 97.3%. In addition, the growth with MALME-3M melanoma was 89.6%; with MDA-MB-231 breast, 102%; with RXF 393 renal, 114%; in the test with SF-268 CNS it was 97.1%; in the test with SF-295 CNS, 105%; in the test on SF-539 CNS it was 98.4%. In addition, the growth in the test with UACC-257 melanoma is 80.9%; with M14 melanoma it was 99.4%.
Regarding `CN(C)c1ccc(/C=C/C(=O)c2ccccc2)cc1`, the growth in the test on NCI-H23 lung was 97.8%; with NCI-H226 lung, 99.9%; with NCI-H322M lung, 98.4%; with HOP-62 NSCLC it was 81%; in the test with NCI-H460 lung, 105%; in the test on HOP-92 NSCLC, 88%. For the same molecule, the growth in the test with NCI-H522 lung is 60.3%; in the test with A549/ATCC NSCLC it was 65.4%; in the test on 786-0 renal, 88.8%; in the test on COLO 205 colon, 93.7%; in the test on DU-145 prostate, 95.9%; in the test with K-562 leukemia it was 32%. Further, the growth in the test on MALME-3M melanoma was 82.5%; in the test with MDA-MB-231 breast it was 103%; with RXF 393 renal, 93.8%; in the test on SF-268 CNS, 89.7%; in the test with SF-295 CNS, 92.7%; in the test on SF-539 CNS, 89.3%. Moreover, the values for the growth in the test with UACC-257 melanoma and with M14 melanoma were 62.9% and 76%, respectively.
For the molecule `CCOc1ccc(NC(=O)c2cc(OC)c(OC)c(OC)c2)cc1`, the growth is 45.8% in the test with NCI-H23 lung; 68.1% in the test on NCI-H226 lung; 52.2% with NCI-H322M lung; 56.2% in the test with HOP-62 NSCLC; 17.1% in the test on NCI-H460 lung; 44.1% in the test with HOP-92 NSCLC. Further, the growth was 42.3% with NCI-H522 lung; 46.6% with A549/ATCC NSCLC; 32.3% with 786-0 renal; 11.8% in the test with COLO 205 colon; 54% in the test on DU-145 prostate; 17% with K-562 leukemia. Further, the growth in the test on MALME-3M melanoma was 38.2%; with MDA-MB-231 breast it was 62.7%; with RXF 393 renal, 39.8%; in the test with SF-268 CNS, 47.6%; with SF-295 CNS it was 26.2%; in the test on SF-539 CNS, 23.5%. Also, the growth in the test with UACC-257 melanoma is 50.1%; in the test with M14 melanoma, 16.5%.
Consider `O=C(CSc1nc2ccc([N+](=O)[O-])cc2[nH]1)Nc1cccc([N+](=O)[O-])c1`, for which the growth in the test on NCI-H23 lung was 24.8%; in the test with NCI-H226 lung it was 36.5%; with NCI-H322M lung it was 83.5%; in the test with HOP-62 NSCLC, 95.6%; in the test on NCI-H460 lung, 47.5%; with HOP-92 NSCLC, -14.2% (active). For the same molecule, the growth in the test with NCI-H522 lung is 19.8%; in the test with A549/ATCC NSCLC, 58%; in the test with 786-0 renal, 61.6%; with COLO 205 colon, 52.5%; in the test with DU-145 prostate, 67%; with K-562 leukemia, 36.5%. In addition, the growth in the test with MALME-3M melanoma was 30.5%; in the test with MDA-MB-231 breast, 73.7%; with RXF 393 renal, 60.5%; in the test with SF-268 CNS, 64.6%; in the test on SF-295 CNS, 43.8%; with SF-539 CNS, 66.6%. Moreover, the growth in the test on UACC-257 melanoma is 42.7%; with M14 melanoma, 57.1%.
